In PubChem BioAssay (EPA / NIEHS):
“And” between values parts separate entries of the source, which are not always exact repeats. Equal values may be shown once. Inconclusive results are not listed. A structure can be active in one record and inactive in another. The source made the active and inactive calls. Rule for the calls: active = hit-call score of the fitted dose curve at least 0.9, where 1 is the maximum; inconclusive = response in the unintended direction; inactive = score below 0.9.

Assays:
[1] = Tanguay_ZF_120hpf_SWIM_legacy: (Legacy) Oregon State University Tanguay Lab 120 Hour Post-fertilization zebrafish Assay for Swim Bladder Malformation (AID 2283654);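 note: swim bladder malformation in each larva scored yes or no under brightfield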
Summary of the method: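 Dechorionated wild-type Tropical 5D zebrafish embryos, one per well from 6 hpf, were statically exposed at 28C until 120 hpf in 0.64% DMSO. Swim bladder malformation scored as present/absent by brightfield microscopy; not scored in dead larvae.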

[2] = Tanguay_ZF_120hpf_TRUN_legacy: (Legacy) Oregon State University Tanguay Lab 120 Hour Post-fertilization zebrafish Assay for Truncated Body (AID 2283655)
Summary of the method: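 Whole-embryo zebrafish screen: dechorionated 5D embryos, static exposure 6–120 hpf, 28C, sealed foil-covered plates, 0.64% DMSO. Binary truncation call; gain of signal versus DMSO baseline.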

[3] = Tanguay_ZF_120hpf_NC_legacy: (Legacy) Oregon State University Tanguay Lab 120 Hour Post-fertilization zebrafish Assay for Notochord and Tail Malformation (AID 2283656)
Summary of the method: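 Dechorionated Tropical 5D wild-type zebrafish embryos, one per well from 6 hpf, statically exposed to 120 hpf at 28C in 0.64% DMSO final. Notochord distortion scored present/absent by brightfield; dead embryos excluded.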

[4] = read-out: ABC Transporter (ABCB1), ABCB1 (gene 5243); assay: CLD_ABCB1_6hr: CellzDirect (CLD) Gene Expression Assay for ABC Transporter (ABCB1) at 6 hours (AID 2283659);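 note: hits raise ABCB1 transcript above the DMSO vehicle baseline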
Summary of the method: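 Primary human hepatocytes (two donor preparations) dosed daily for two days with chemicals at multiple concentrations, 0.2% DMSO vehicle; harvested 6 h post-dose. ABCB1 mRNA induction quantified by qNPA chemiluminescence; gain-of-signal fitted versus DMSO.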

[5] = read-out: Broad substrate specificity ATP-binding cassette transporter ABCG2 (Homo sapiens) (UniProt Q9UNQ0); assay: CLD_ABCG2_6hr: CellzDirect (CLD) Gene Expression Assay for ABC Transporter (ABCG2) at 6 hours (AID 2283660)
Summary of the method: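 Primary human hepatocytes dosed daily with chemicals at multiple concentrations (0.2% DMSO vehicle), harvested 6 h after dosing. ABCG2 mRNA induction read by quantitative nuclease protection assay (qNPA) chemiluminescence; gain of signal fitted against DMSO baseline.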

[6] = read-out: xenobiotic metabolism (CYP1A1), CYP1A1 (gene 1543); assay: CLD_CYP1A1_6hr: CellzDirect (CLD) Gene Expression Assay for xenobiotic metabolism (CYP1A1) at 6 hours (AID 2283661);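 for AC50: potency for transcript induction above DMSO vehicle baseline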
Summary of the method: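 Primary human hepatocytes from two donors, compound versus 0.2% DMSO vehicle. CYP1A1 mRNA measured 6 h after dosing by quantitative nuclease protection assay with chemiluminescent read-out; induction fitted relative to DMSO, cytotoxicity flagged by microscopy.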

[7] = read-out: xenobiotic metabolism (CYP1A2), CYP1A2 (gene 1544); assay: CLD_CYP1A2_6hr: CellzDirect (CLD) Gene Expression Assay for xenobiotic metabolism (CYP1A2) at 6 hours (AID 2283663);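 for AC50: potency is for induction meaning a rise in mRNA above DMSO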
Summary of the method: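 Primary human hepatocytes from two donor preparations, dosed daily with multiple concentrations in 0.2% DMSO and harvested at 6 h. CYP1A2 mRNA induction measured by chemiluminescent qNPA, gain of signal fitted against DMSO; cytotoxicity flagged morphologically.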

[8] = read-out: organic anion transporter (SLCO1B1), SLCO1B1 (gene 10599); assay: CLD_SLCO1B1_6hr: CellzDirect (CLD) Gene Expression Assay for organic anion transporter (SLCO1B1) at 6 hours (AID 2283668);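 note: active means mRNA induction above DMSO baseline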
Summary of the method: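 Primary human hepatocytes dosed daily with test chemicals (multiple concentrations) in 0.2% DMSO vehicle; harvested at 6 h. SLCO1B1 mRNA quantified by qNPA chemiluminescence, fitted as gain-of-signal versus DMSO; cytotoxicity from phase-contrast morphology flagged alongside.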

[9] = read-out: sulfotransferase (SULT2A), SULT2A1 (gene 6822); assay: CLD_SULT2A_6hr: CellzDirect (CLD) Gene Expression Assay for sulfotransferase (SULT2A) at 6 hours (AID 2283669);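 note: hits raise transcript level above the DMSO vehicle baseline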
Summary of the method: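 Primary human hepatocytes from two donor preparations were dosed daily with chemicals or 0.2% DMSO and harvested at 6 h. Transcript induction read by qNPA chemiluminescence, fitted for gain of signal relative to DMSO; morphology-based cytotoxicity annotated.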

[10] = read-out: glucuronosyltransferase (UGT1A1), UGT1A1 (gene 54658); assay: CLD_UGT1A1_6hr: CellzDirect (CLD) Gene Expression Assay for glucuronosyltransferase (UGT1A1) at 6 hours (AID 2283672)
Summary of the method: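 Primary human hepatocytes from two donor preparations, dosed with fresh solutions in 0.2% DMSO, harvested at 6 h. UGT1A1 mRNA measured by qNPA chemiluminescence; induction fitted upward versus DMSO.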

[11] = read-out: xenobiotic metabolism (CYP1A1), CYP1A1 (gene 1543); assay: CLD_CYP1A1_24hr: CellzDirect (CLD) Gene Expression Assay for xenobiotic metabolism (CYP1A1) at 24 hours (AID 2283673);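 note: CYP1A1 mRNA level by quantitative nuclease protection with chemiluminescence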
Summary of the method: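 Primary human hepatocytes dosed daily with fresh solutions in 0.2% DMSO vehicle. mRNA measured at 24 h by quantitative nuclease protection assay with chemiluminescence; gain-of-signal fit versus DMSO, with morphology-based cytotoxicity flags.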

[12] = read-out: ABC Transporter (ABCB11), ABCB11 (gene 8647); assay: CLD_ABCB11_6hr: CellzDirect (CLD) Gene Expression Assay for ABC Transporter (ABCB11) at 6 hours (AID 2283675);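 note: hits raise ABCB11 mRNA level so AC50 marks induction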
Summary of the method: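 Human primary hepatocytes (two donor preparations) given fresh chemical daily at multiple concentrations, vehicle 0.2% DMSO. ABCB11 mRNA induction measured 6 h after dosing by qNPA chemiluminescence versus DMSO; cytotoxicity annotated from morphology.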

[13] = CLD_ACTIN_6hr: CellzDirect (CLD) Gene Expression Assay for Baseline Control (Actin) at 6 hours (AID 2283676);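 note: active means increased actin mRNA relative to DMSO vehicle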
Summary of the method: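 Primary human hepatocytes dosed with fresh chemical solutions (vehicle 0.2% DMSO), harvested at 6 h. Actin mRNA quantified by quantitative nuclease protection assay with chemiluminescent read-out, as background control relative to DMSO.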

[14] = Tanguay_ZF_120hpf_TR_legacy: (Legacy) Oregon State University Tanguay Lab 120 Hour Post-fertilization zebrafish Assay for Touch Response (AID 2283667)
Summary of the method: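 Tropical 5D wild-type zebrafish embryos statically exposed to 120 hpf at 28°C, sealed and dark-covered, 0.64% DMSO final; touch response scored as present/absent by brightfield microscopy at 120 hpf. Trimethyltin chloride 5 uM positive control; dead embryos not scored.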

[15] = system: Thyroperoxidase (TPO), gene 54314; assay: CCTE_Simmons_AUR_rTPO: CCTE's Amplex UltraRed Assay for Thyroperoxidase (TPO) Inhibition, Simmons Lab (AID 2283662);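 for AC50: potency for loss of signal meaning inhibition of peroxidase activity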
Summary of the method: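 Rat thyroid microsomes (5 ug protein) with 25 uM Amplex UltraRed and 300 uM H2O2 in 200 mM phosphate buffer, 30 min at 37C in dark; fluorescence 544/590 nm. Eight concentrations, 5 nM–87.5 uM final, 0.5% DMSO, triplicate biological replicates.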

[16] = CCTE_Simmons_CellTiterGLO_HEK293T: Viability Assessment in CCTE's Assays for Thyroperoxidase (TPO) Inhibition, Simmons Lab (AID 2283665);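 for AC50: cells exposed to compound for 24 h before readout; actives reduce ATP signal below DMSO vehicle meaning cytotoxicity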
Summary of the method: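 HEK293T, 10 000 cells/well, DMEM + 1% FBS; 8-pt titration 5 nM–87.5 uM [final], 0.5% DMSO; 24 hr, 37C, 5% CO2; CellTiter-Glo luminescence; n=3 biological replicates.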

Measured: AC50

Sequence of Broad substrate specificity ATP-binding cassette transporter ABCG2 (Homo sapiens) (Q9UNQ0 whole entry, looked up): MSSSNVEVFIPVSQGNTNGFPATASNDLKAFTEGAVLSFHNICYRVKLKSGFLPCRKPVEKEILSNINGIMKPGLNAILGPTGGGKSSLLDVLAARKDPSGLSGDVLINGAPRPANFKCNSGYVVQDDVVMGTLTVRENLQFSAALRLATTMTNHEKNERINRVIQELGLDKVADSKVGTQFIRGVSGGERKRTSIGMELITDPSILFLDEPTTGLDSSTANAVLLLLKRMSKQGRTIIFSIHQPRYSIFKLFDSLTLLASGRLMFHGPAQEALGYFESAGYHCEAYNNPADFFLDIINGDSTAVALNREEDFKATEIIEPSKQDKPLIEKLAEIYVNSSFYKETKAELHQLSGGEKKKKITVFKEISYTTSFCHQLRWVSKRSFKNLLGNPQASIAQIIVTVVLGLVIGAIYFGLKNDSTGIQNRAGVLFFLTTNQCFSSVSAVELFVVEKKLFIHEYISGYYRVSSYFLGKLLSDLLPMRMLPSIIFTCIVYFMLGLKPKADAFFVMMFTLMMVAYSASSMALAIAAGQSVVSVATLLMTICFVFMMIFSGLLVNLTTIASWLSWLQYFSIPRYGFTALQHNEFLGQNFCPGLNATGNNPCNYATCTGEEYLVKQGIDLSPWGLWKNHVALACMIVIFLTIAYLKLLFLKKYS

Cc1c(F)c(F)c(COC(=O)C2C(/C=C(\Cl)C(F)(F)F)C2(C)C)c(F)c1F (configuration not stated)
active: [2] 2.36 µM
inactive: [1] | [3] | [4] | [5] | [6] | [7] | [8] | [9] | [10] | [11] | [12] | [13]

CCNc1nc(Cl)nc(NC(C)C)n1
active: [6] 2.19 µM | [7] 1.62 µM | [11] 4.27 µM
inactive: [1] | [2] | [3] | [4] | [5] | [14] | [8] | [9] | [10]

CC(C)C1(C)N=C(c2nc3ccccc3cc2C(=O)O)NC1=O (configuration not stated)
inactive: [1] | [2] | [3] | [6] | [8] | [9] | [10] | [11] | [13]

COc1nc(C)nc(NC(=O)NS(=O)(=O)c2ccccc2Cl)n1
inactive: [4] | [5] | [6] | [7] | [8] | [9] | [10] | [11] | [12] | [13]
active: [6] 0.00131 µM | [7] 0.00149 µM

C=CCC1=C(C)[C@@H](OC(=O)[C@@H]2[C@@H](C=C(C)C)C2(C)C)CC1=O
active: [15] 54 µM | [16] 42.5 µM | [9] 20 µM
inactive: [1] | [3] | [4] | [5] | [6] | [7] | [8] | [10] | [11] | [12]

CCNc1nc(Cl)nc(NCC)n1
inactive: [1] | [2] | [7] | [8] | [10] | [13]
active: [6] 4.72 µM | [11] 5.56 µM

CCOP(=S)(OCC)SCn1c(=O)oc2cc(Cl)ccc21
inactive: [1] | [2] | [4] | [7] | [9] | [10] | [12]
active: [6] 0.36 µM | [15] 2.18 µM | [16] 67.4 µM | [11] 5.28 µM

CON(C)C(=O)Nc1ccc(Cl)c(Cl)c1
active: [6] 0.762 µM | [15] 35 µM | [7] 0.752 µM | [11] 1.82 µM
inactive: [1] | [2] | [3] | [16] | [9] | [10]

COc1ccc(C(c2ccc(OC)cc2)C(Cl)(Cl)Cl)cc1
inactive: [1] | [2] | [4] | [9] | [10] | [11] | [12]
active: [6] 15.8 µM | [7] 17.3 µM

COC(=O)C=C(C)OP(=O)(OC)OC
inactive: [1] | [2] | [5] | [6] | [16] | [8] | [9] | [10] | [12] | [13]
active: [15] 14 µM

CN(C)C(=S)SSC(=S)N(C)C
active: [16] 40.2 µM | [11] 35 µM
inactive: [2] | [3] | [4] | [5] | [15] | [8] | [12] | [13]

Cc1cc(Cl)ccc1OCC(=O)O
inactive: [1] | [2] | [4] | [5] | [6] | [14] | [9] | [10] | [11] | [13]

CS/C(C)=N/OC(=O)N(C)SN(C)C(=O)O/N=C(\C)SC
active: [3] 25 µM
inactive: [1] | [2] | [5] | [6] | [11] | [12] | [13]

CNC(=S)S
active: [15] 22 µM and 23 µM | [9] 7.49 µM
inactive: [2] | [3] | [5] | [6] | [16] | [14] | [10] | [11] | [12]
